The whole screen tested about 5,500 compounds, of which about 2,000 (36%) were called active. Not shown: some 18% with an inconclusive outcome. Rule as the data show it: active = normalized growth mostly below about 0.91 (no sharp cut-off); inconclusive = no clear call, values can overlap the other calls; inactive = mostly above about 0.92. The list shows a part of the results.
Test: chemical genetic growth profiling, strain panel (AID 1159580);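 also: tested at 20 µM; growth read once vehicle control cultures reached saturation at 30 °C; 1 = growth at the plate median or of vehicle wells; lower values mean less growth of the strain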
Details: S. cerevisiae deletion strains, growth OD

Measured: normalized growth

CC1(C)C2CCC1(C)C(O)C2 (stereo not drawn)
inactive: locus YHR030C, strain SLT2, stronger effect = lower value 0.98 | locus YHR079C, strain IRE1, stronger effect = lower value 0.981 | locus YJL095W, strain BCK1, stronger effect = lower value 0.999 | locus YJR066W, strain TOR1, stronger effect = lower value 0.923 | locus YLR113W, strain HOG1, stronger effect = lower value 0.991 | locus YNL183C, strain NPR1, stronger effect = lower value 0.947 | locus YOR231W, strain MKK1, stronger effect = lower value 0.992 | locus YPL256C, strain CLN2, stronger effect = lower value 0.993
